Experimental data as given in the supplement of paper PMC12669032.
Unmarked numbers belong to inactive results.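 Rule for the calls: active = AUC reduced over 20% with Padj below 0.05 in at least 2 of 3 replicates; inactive = otherwise.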

How the values were obtained:
Test in all cases: growth AUC relative to DMSO control (median of replicates) (fraction); higher = more growth (less inhibition), active = hit call of the paper
Settings in all cases: 20 µM; 24 h
Coprococcus comes = test system: Coprococcus comes
Method in brief: (§1)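 In round-bottom 96-well plates sealed with pierced gas-permeable seals, gut bacterial monocultures in mGAM were grown anaerobically at 37 °C from OD600 0.05 with 20 µM compound (1% DMSO). OD600 readings were taken hourly for 24 h, and the minimum OD was set to 0. Area under the growth curve was then normalised to the plate median of solvent-only wells, or to row and column medians on the industrial chemical plate. The value given is the median of three biological replicates grown on separate days.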

Escherichia coli ED1a = test system: Escherichia coli ED1a
Method in brief: as §1

Escherichia coli IAI1 = test system: Escherichia coli IAI1
Method in brief: as §1

Eubacterium rectale = test system: Eubacterium rectale
Method in brief: as §1

[1] = test system: Fusobacterium nucleatum subsp. animalis
Method in brief: as §1

Lactobacillus gasseri = test system: Lactobacillus gasseri
Method in brief: as §1

Lactobacillus paracasei = test system: Lactobacillus paracasei
Method in brief: as §1

Odoribacter splanchnicus = test system: Odoribacter splanchnicus
Method in brief: as §1

[2] = test system: Parabacteroides distasonis
Method in brief: as §1

Parabacteroides merdae = test system: Parabacteroides merdae
Method in brief: as §1

Roseburia intestinalis = test system: Roseburia intestinalis
Method in brief: as §1

Streptococcus salivarius = test system: Streptococcus salivarius
Method in brief: as §1

| Structure (SMILES) | growth AUC (Coprococcus comes) | growth AUC (Escherichia coli ED1a) | growth AUC (Escherichia coli IAI1) | growth AUC (Eubacterium rectale) | growth AUC [1] | growth AUC (Lactobacillus gasseri) | growth AUC (Lactobacillus paracasei) | growth AUC (Odoribacter splanchnicus) | growth AUC [2] | growth AUC (Parabacteroides merdae) | growth AUC (Roseburia intestinalis) | growth AUC (Streptococcus salivarius) |
| --- | --- | --- | --- | --- | --- | --- | --- | --- | --- | --- | --- | --- |
| CCN(CC)C(=O)C(C)Oc1cccc2ccccc12 (stereo unspecified) | 1.01 | 0.979 | 1.01 | 0.983 | 1.02 | 1.03 | 0.977 | 0.96 | 0.997 | 1.02 | 1.08 | 0.959 |
| N#Cc1nn(-c2c(Cl)cc(C(F)(F)F)cc2Cl)c(N)c1C(F)(F)F | 0.885 | 0.986 | 0.978 | 1.01 | 0.842 | 0.801 | 0.927 | 0.696 | 0.791 (active) | 0.834 | 0.698 (active) | 0.539 (active) |
| COP(=S)(OC)SC(CC(=O)O)C(=O)O (stereo unspecified) | 1.01 | 1.02 | 0.974 | 0.884 | 1.01 | 1.03 | 0.972 | 1.14 | 0.956 | 0.976 | 1.02 | 1.03 |
| CC(C)Oc1cc(-n2nc(C(C)(C)C)oc2=O)c(Cl)cc1Cl | 1.01 | 0.96 | 0.993 | 1.04 | 1 | 0.803 | 1.01 | 0.967 | 0.705 (active) | 0.96 | 0.931 | 0.971 |
| CC(=NCc1ccc(Cl)nc1)NC#N | 1 | 1.02 | 1.03 | 1 | 1.09 | 0.997 | 1.03 | 1.04 | 0.999 | 0.968 | 0.997 | 1 |
| CCNc1nc(Cl)nc(NC(C)(C)C#N)n1 | 0.988 | 1.02 | 0.988 | 0.889 | 0.949 | 1.19 | 0.968 | 0.985 | 1 | 1.01 | 1.03 | 0.976 |
| CC#Cc1cc(C)nc(Nc2ccccc2)n1 | 1.01 | 0.986 | 0.973 | 1.03 | 1.1 | 0.844 | 0.983 | 1.06 | 0.945 | 0.991 | 1.01 | 1.01 |
| CCOP(=S)(OCC)Oc1cnccn1 | 0.984 | 0.988 | 0.963 | 0.813 | 1.01 | 0.993 | 1.01 | 1.04 | 1 | 1.01 | 0.976 | 1 |
| O=C(OC1CCCCC1)c1ccccc1C(=O)OC1CCCCC1 | 0.97 | 1 | 0.99 | 0.946 | 1.01 | 1.08 | 1.02 | 0.991 | 0.957 | 1 | 0.983 | 1 |
| CNC(=O)O/N=C(\C)C(C)S(C)=O (stereo unspecified) | 1.01 | 1.02 | 0.987 | 0.914 | 1.02 | 0.881 | 1.02 | 1.04 | 1.05 | 1.02 | 0.991 | 0.96 |
| Oc1ccc(Cc2ccc(O)cc2)cc1 | 0.968 | 1.03 | 0.979 | 1.09 | 0.987 | 1.04 | 0.962 | 0.942 | 0.89 | 0.994 | 0.999 | 0.966 |
| CC(Oc1ccc(Oc2ccc(Cl)cc2Cl)cc1)C(=O)O (racemic) | 0.943 | 0.974 | 1.02 | 0.988 | 0.961 | 1.16 | 0.999 | 1.09 | 1.06 | 0.956 | 0.989 | 0.934 |
| S=C1NCCN1 | 1.02 | 1.01 | 1.01 | 1.04 | 1.08 | 1.02 | 0.923 | 1.04 | 1.05 | 1.04 | 1.01 | 0.992 |
| c1cc2c3c(cccc3c1)CC2 | 1 | 1.01 | 1.01 | 1.05 | 1.07 | 1.05 | 1.01 | 1.01 | 1.01 | 0.995 | 0.998 | 1.01 |
| O=C(NC(=O)c1c(F)cccc1F)Nc1ccc(CO/N=C(\c2ccc(Cl)cc2)C2CC2)cc1 | 0.988 | 1 | 0.986 | 0.952 | 0.997 | 0.963 | 0.962 | 1.01 | 1.04 | 0.975 | 0.968 | 0.996 |
| O=C(NC(=O)c1c(F)cccc1F)Nc1cc(Cl)c(Oc2ncc(C(F)(F)F)cc2Cl)c(Cl)c1 | 1.02 | 1.02 | 0.991 | 1.01 | 1.02 | 1.16 | 1.02 | 1.02 | 1.02 | 1.02 | 1.11 | 0.98 |
| COC[C@H](C)N(C(=O)CCl)c1c(C)csc1C | 1 | 0.985 | 0.981 | 1.17 | 0.988 | 0.922 | 0.95 | 0.976 | 0.963 | 0.956 | 0.966 | 1.04 |
| CCOP(=S)(OCC)Oc1ccc([N+](=O)[O-])cc1 | 0.997 | 1 | 0.979 | 1.09 | 1.11 | 0.98 | 1.04 | 1.02 | 0.964 | 0.994 | 1.01 | 0.93 |
| CCC(C)c1cc([N+](=O)[O-])cc([N+](=O)[O-])c1O (stereo unspecified) | 0.884 | 0.935 | 0.924 | 0.939 | 0.737 | 0.959 | 0.925 | 0.799 (active) | 0.841 | 0.929 | 0.887 | 0.938 |
| C#CCC1=C(C)C(OC(=O)C2C(C=C(C)C)C2(C)C)CC1=O (stereo unspecified) | 0.997 | 1.02 | 1 | 1.03 | 1.06 | 0.998 | 1 | 1.11 | 0.952 | 0.946 | 0.921 | 0.959 |
| CO/C=C(/C(=O)OC)c1ccccc1COc1cccc(C(F)(F)F)n1 | 0.993 | 0.989 | 0.997 | 0.937 | 0.948 | 0.975 | 1.02 | 0.964 | 0.558 (active) | 0.924 | 0.989 | 0.999 |
| ClC1=C(Cl)C2(Cl)[C@H]3[C@H]4O[C@H]4[C@H](Cl)[C@H]3C1(Cl)C2(Cl)Cl (single isomer, unassigned; isomer a) | 0.941 | 0.982 | 0.971 | 1.05 | 1.08 | 0.96 | 0.991 | 1.08 | 1.02 | 0.98 | 0.954 | 0.976 |
| COP(=O)(OC)Oc1ccc(S(C)=O)c(C)c1 (stereo unspecified) | 1.01 | 0.962 | 0.987 | 0.797 | 0.911 | 1.13 | 0.975 | 1.02 | 1.01 | 0.978 | 1.01 | 1.01 |
